Results on 20 molecules are retold here after PubChem BioAssay (EPA / NIEHS).

Inconclusive results are not listed. Calls of active or inactive are those of the source. How the source made its calls: active means hit-call score of the fitted dose curve at least 0.9, where 1 is the maximum; inconclusive means response in the unintended direction; inactive means score below 0.9.

Chain of human SRC Proto-Oncogene, Non-receptor Tyrosine Kinase (SRC), SRC (gene 6714) (P12931 whole entry, looked up): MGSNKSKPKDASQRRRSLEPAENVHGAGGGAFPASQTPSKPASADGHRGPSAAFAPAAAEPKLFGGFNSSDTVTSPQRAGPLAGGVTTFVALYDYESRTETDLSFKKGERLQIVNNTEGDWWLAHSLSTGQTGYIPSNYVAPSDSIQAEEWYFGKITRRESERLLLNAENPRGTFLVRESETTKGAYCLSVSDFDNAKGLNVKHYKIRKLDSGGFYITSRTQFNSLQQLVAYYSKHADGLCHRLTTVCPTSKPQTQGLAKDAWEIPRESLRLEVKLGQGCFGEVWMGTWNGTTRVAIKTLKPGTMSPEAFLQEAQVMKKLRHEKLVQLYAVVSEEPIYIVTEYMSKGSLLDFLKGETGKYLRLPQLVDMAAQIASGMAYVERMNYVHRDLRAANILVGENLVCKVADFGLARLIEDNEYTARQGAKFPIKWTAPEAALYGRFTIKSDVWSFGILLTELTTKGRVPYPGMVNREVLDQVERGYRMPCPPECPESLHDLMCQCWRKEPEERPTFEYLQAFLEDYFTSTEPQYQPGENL
Chain of human Vascular Endothelial Growth Factor Receptor 2 (VEGFR2), KDR (gene 3791) (P35968 whole entry, looked up): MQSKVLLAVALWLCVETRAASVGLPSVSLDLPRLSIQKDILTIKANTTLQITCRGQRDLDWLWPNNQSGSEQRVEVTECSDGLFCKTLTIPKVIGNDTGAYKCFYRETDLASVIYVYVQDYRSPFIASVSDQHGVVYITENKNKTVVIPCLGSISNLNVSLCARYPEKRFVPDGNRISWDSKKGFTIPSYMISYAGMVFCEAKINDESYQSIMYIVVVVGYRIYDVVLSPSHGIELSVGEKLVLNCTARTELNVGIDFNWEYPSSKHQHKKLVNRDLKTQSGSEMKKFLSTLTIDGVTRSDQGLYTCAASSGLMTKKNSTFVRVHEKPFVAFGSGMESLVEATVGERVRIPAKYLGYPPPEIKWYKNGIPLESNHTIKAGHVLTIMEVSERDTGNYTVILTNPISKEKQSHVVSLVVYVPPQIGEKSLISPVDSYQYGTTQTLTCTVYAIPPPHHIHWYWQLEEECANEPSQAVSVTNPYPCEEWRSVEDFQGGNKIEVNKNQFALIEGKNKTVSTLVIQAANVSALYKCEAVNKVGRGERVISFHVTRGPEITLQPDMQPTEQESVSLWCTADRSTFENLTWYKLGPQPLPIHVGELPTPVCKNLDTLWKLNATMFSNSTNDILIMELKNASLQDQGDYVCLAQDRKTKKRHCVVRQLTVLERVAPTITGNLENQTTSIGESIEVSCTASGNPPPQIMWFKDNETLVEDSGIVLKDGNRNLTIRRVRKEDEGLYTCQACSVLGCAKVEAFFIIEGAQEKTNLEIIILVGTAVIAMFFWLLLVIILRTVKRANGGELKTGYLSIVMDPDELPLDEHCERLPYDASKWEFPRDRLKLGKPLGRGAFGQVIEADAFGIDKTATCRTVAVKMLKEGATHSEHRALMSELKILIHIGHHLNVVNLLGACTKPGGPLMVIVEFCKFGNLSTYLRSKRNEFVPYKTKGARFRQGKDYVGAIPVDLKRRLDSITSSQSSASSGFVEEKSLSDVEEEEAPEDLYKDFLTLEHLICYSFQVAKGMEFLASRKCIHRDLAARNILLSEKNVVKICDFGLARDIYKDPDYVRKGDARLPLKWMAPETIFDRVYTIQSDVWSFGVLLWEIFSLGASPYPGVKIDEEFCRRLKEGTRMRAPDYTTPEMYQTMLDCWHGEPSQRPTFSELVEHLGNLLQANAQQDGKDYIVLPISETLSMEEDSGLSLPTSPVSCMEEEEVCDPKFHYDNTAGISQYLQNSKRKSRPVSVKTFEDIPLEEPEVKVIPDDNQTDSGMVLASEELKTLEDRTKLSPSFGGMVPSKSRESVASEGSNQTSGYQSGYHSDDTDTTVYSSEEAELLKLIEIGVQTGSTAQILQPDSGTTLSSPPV
Chain of human Sirtuin 3 (SIRT3), SIRT3 (gene 23410) (Q9NTG7 whole entry, looked up): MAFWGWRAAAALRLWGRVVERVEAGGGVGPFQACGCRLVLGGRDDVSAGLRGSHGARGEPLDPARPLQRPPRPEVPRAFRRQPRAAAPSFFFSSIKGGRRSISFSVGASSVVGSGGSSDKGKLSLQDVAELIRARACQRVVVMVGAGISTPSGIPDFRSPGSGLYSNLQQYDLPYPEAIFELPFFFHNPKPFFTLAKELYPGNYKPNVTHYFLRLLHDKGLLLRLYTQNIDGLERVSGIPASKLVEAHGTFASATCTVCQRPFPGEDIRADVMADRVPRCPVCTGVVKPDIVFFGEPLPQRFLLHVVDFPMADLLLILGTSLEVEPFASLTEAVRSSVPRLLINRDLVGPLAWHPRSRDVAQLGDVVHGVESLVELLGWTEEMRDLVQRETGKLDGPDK
Chain of human Tropomyosin Receptor Kinase A (TRKA), NTRK1 (gene 4914) (P04629 whole entry, looked up): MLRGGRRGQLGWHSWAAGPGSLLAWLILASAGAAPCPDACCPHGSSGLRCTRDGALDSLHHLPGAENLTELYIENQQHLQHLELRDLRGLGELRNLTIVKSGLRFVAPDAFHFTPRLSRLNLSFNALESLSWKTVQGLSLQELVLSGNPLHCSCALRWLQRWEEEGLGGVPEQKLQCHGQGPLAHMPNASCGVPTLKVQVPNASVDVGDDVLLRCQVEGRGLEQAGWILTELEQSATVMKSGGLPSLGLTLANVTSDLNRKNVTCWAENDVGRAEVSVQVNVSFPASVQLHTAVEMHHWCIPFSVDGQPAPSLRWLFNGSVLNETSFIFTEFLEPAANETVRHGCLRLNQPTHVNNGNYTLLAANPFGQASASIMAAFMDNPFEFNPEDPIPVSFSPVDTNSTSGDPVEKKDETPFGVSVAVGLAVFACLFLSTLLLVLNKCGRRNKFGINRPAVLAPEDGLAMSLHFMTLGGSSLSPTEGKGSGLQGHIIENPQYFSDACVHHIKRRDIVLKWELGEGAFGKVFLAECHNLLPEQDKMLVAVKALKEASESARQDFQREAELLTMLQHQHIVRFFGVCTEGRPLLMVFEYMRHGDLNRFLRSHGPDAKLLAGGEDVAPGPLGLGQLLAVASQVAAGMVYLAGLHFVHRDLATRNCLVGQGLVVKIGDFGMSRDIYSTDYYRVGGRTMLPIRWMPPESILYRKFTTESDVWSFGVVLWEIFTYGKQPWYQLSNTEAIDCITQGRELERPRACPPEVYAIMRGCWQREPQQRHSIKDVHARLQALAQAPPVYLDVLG

The target of one test is human Sirtuin 1 (SIRT1), SIRT1 (gene 23411) (UniProt Q96EB6). Kind of test: NVS_ENZ_hSIRT1: NovaScreen (NVS) Enzymatic Assay for human Sirtuin 1 (SIRT1) (AID 2283219). The gist of the method: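 Cell-free recombinant SIRT1 with a fluorescent substrate; substrate and product separated by electrophoretic mobility shift and read by fluorescence intensity, 1 h after dosing. Primary screen at 25 uM in duplicate; hits re-run in concentration-response up to 50 uM, relative to DMSO.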
Chain of human Sirtuin 1 (SIRT1), SIRT1 (gene 23411) (Q96EB6 whole entry, looked up): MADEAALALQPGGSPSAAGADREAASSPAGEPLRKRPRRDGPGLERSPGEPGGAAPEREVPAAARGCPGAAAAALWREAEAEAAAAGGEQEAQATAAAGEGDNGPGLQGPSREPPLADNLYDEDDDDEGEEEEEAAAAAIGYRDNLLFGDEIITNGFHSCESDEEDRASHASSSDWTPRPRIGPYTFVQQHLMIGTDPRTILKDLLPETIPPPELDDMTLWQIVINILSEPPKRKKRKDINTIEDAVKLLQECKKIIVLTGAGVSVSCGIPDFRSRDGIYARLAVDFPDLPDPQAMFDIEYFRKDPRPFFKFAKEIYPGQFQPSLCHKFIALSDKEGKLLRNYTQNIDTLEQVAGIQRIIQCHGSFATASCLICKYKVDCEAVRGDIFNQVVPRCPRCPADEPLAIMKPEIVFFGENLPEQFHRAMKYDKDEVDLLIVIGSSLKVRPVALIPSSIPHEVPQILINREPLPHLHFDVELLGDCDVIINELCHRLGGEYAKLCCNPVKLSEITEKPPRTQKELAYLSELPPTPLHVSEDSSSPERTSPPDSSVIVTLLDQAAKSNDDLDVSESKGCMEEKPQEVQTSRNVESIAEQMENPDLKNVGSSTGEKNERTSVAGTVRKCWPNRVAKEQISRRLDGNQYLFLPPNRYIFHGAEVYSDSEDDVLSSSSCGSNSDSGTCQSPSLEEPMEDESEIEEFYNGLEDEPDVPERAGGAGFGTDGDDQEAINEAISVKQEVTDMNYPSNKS
For `CN1C(=O)N(c2ccccc2Br)Cc2cnc(Nc3ccc4c(c3)OCC(CO)O4)nc21` (configuration not stated), the molecule was called inactive.

Consider `CCCCCCCCCC(=O)O`, for which the molecule was called inactive.

As to `COc1ccc2cc(S(=O)(=O)N[C@H](CC(=O)N[C@H](Cc3ccc(CN4[C@H](C)CCC[C@@H]4C)cc3)C(=O)N(C)C(C)C)c3ccc4c(c3)OCO4)ccc2c1`, the molecule was called inactive.

For the molecule `CC(=O)N1CCN(c2ccc(OC[C@H]3CO[C@](Cn4ccnc4)(c4ccc(Cl)cc4Cl)O3)cc2)CC1`, the outcome was inactive.

Regarding `O=c1c(-c2ccc(O)cc2)coc2cc(O)cc(O)c12`, the outcome was inactive.

With `Oc1ccc2ccccc2c1`, the outcome was inactive.

In the next test the target is human Sirtuin 3 (SIRT3), SIRT3 (gene 23410) (UniProt Q9NTG7). Kind of test: NVS_ENZ_hSIRT3: NovaScreen (NVS) Enzymatic Assay for human Sirtuin 3 (SIRT3) (AID 2283222). On the procedure:
NVS_ENZ_hSIRT3 is a biochemical, single-readout assay that uses extracted gene-proteins in a cell-free assay. Measurements were taken 1 hour after chemical dosing in a 384-well plate.NVS_ENZ_hSIRT3 is one of one assay component(s) measured or calculated from the NVS_ENZ_hSIRT3 assay. It is designed to make measurements of enzyme activity, a form of enzyme reporter, as detected with fluorescence intensity signals by Fluorescence and electrophoretic mobility shift technology.Data from the assay component NVS_ENZ_hSIRT3 was analyzed into 1 assay endpoint. This assay endpoint, NVS_ENZ_hSIRT3, was analyzed in the positive analysis fitting direction relative to DMSO as the negative control and baseline of activity. Using a type of enzyme reporter, loss-of-signal activity can be used to understand changes in the enzymatic activity as they relate to the gene SIRT3. Furthermore, this assay endpoint can be referred to as a primary readout, because this assay has produced multiple assay endpoints where this one serves a enzymatic activity function. To generalize the intended target to other relatable targets, this assay endpoint is annotated to the hydrolase intended target family, where the subfamily is protein deacetylase.
Binding assays used specific radioligands (tritiated, iodinated) with non-radioactive competitive displacement ligands in agonist or antagonist protocols (as indicated) and various reference compounds and inhibitors to titrate specific binding to receptors and transporters. Most enzyme assays (CYPs, kinases, phosphatases, proteases, HDACs) used recombinant protein and specific substrates (fluorescence mostly, some colorimetric and radioactive) and inhibitors, followed by a biochemical separation of substrate and product. All assays for the biochemical HTS were initially run in duplicate at a single concentration (10 uM for CYP450 assays and 25 uM for all others). Assay-chemical combinations meeting a pre-defined threshold (e.g., 30% inhibition and other criteria defined below) were then run in singleton concentration-response format with maximum concentration of 20 uM for CYPs and 50 uM for all others. Each assay was run with positive and negative controls, and concurrent controls on every plate. The follow-up (secondary) screen tested active chemical-pairs in concentration series, as well as a few additional assays not tested in the primary screen, some selected negative inactives, and several cases re-run in the concentration series for confirmatory purposes.
What is called AC50 is the midpoint of the concentration-response curve, whichever way the signal moves. Regarding `CCN(CC)C(=O)c1cc(S(=O)(=O)Cc2ccccc2)c(N2CCC(c3ccccc3)CC2)cc1N(CC)CCN(C)C`, the AC50 is 4.57 µM (active).

Consider `Cc1oc2c(NC(=O)c3c(Cl)cccc3Cl)cccc2c1C(C)(C)O`, for which the call was inactive.

In the case of `O=C1c2ccccc2C(=O)N1CCc1noc(-c2ccc(CN3CCCCCC3)s2)n1`, the result was inactive.

With `NC(=O)c1nc(-c2cccc(-c3cc(F)ccc3OCC(F)(F)C(F)(F)F)c2)n[nH]1`, the molecule was classed as inactive.

For the molecule `O=C(Nc1ccc(Cl)cc1)Nc1ccc(Cl)c(Cl)c1`, the molecule was called inactive.

For `O=C1O[C@H]([C@@H](O)CO)C(O)=C1O`, the molecule was called inactive.

For `Cc1occc1C(=O)Nc1ccc(C(=O)N2CCC(F)(F)/C(=C\C(=O)N3CCC(N4CCCCC4)CC3)c3ccccc32)cc1`, the result was inactive.

The target in the next test is human SRC Proto-Oncogene, Non-receptor Tyrosine Kinase (SRC), SRC (gene 6714) (UniProt P12931). Kind of test: NVS_ENZ_hSRC: NovaScreen (NVS) Enzymatic Assay for human SRC Proto-Oncogene, Non-receptor Tyrosine Kinase (SRC) (AID 2283223). The method in brief:
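Cell-free kinase activity assay with fluorescent substrate, product separated by electrophoretic mobility shift, read 1 h after dosing. Duplicate single point at 25 uM, then concentration-response up to 50 uM; loss of signal versus DMSO.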
As to `CN1C(=O)N(c2ccccc2Br)Cc2cnc(Nc3ccc4c(c3)OCC(CO)O4)nc21` (configuration not stated), the AC50 was 0.00229 µM (active).

For `c1ccc2ccccc2c1`, the outcome was inactive.

With `Cc1cccc2ccccc12`, the outcome was inactive.

A further test has as its target human Tropomyosin Receptor Kinase A (TRKA), NTRK1 (gene 4914) (UniProt P04629). The experiment in a line: NVS_ENZ_hTrkA: NovaScreen (NVS) Enzymatic Assay for human Tropomyosin Receptor Kinase A (TRKA) (AID 2283224). The gist of the method:
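Recombinant human TrkA activity read after 1 h by fluorescence with electrophoretic mobility shift separating substrate and product. Primary screen in duplicate at 25 uM; actives were rerun in concentration-response up to 50 uM. Loss of signal versus DMSO.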
As for `CN1C(=O)N(c2ccccc2Br)Cc2cnc(Nc3ccc4c(c3)OCC(CO)O4)nc21` (configuration not stated), the AC50 is 0.493 µM (active).

Take `CCCCCCCCCC(=O)O`: the molecule was classed as inactive.

For `O=C(O)Cc1cc(I)c(Oc2ccc(O)c(I)c2)c(I)c1`, the AC50 was 2.58 µM (active).

The target in a further test is rabbit Imidazoline 2 Central (I2C), CKB (gene 100009085) (UniProt P00567). Kind of test: NVS_ENZ_rabI2C: NovaScreen (NVS) Enzymatic Assay for rabbit Imidazoline 2 Central (I2C) (AID 2283228). The gist of the method: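 Rabbit brain membranes, cell-free; readout by filter-based scintillation counting 1.5 hours after dosing, loss of signal vs DMSO. Initial duplicate test at 25 uM, then concentration-response with 50 uM top concentration.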
Chain of rabbit Imidazoline 2 Central (I2C), CKB (gene 100009085) (P00567 whole entry, looked up): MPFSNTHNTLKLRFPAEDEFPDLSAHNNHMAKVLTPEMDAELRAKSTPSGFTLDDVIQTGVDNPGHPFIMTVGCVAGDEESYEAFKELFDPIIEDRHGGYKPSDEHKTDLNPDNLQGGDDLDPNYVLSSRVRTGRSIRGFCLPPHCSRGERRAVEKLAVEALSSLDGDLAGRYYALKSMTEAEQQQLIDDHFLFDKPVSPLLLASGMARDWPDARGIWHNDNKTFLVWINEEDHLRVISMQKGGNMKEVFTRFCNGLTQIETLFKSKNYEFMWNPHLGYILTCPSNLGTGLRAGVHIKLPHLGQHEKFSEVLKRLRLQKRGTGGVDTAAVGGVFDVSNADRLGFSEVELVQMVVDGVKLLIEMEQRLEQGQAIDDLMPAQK
For `Clc1cc(Cl)c2c(c1)N=C1CCCCCN1C2`, the AC50 was 6.89 µM (active).

Consider `Cc1oc2c(NC(=O)c3c(Cl)cccc3Cl)cccc2c1C(C)(C)O`, for which the call was inactive.

As for `O=C1c2ccccc2C(=O)N1CCc1noc(-c2ccc(CN3CCCCCC3)s2)n1`, the AC50 is 7.93 µM (active).

Take `CCCC(=O)OCCC(C)C`: the outcome was inactive.

A further test addresses human Vascular Endothelial Growth Factor Receptor 2 (VEGFR2), KDR (gene 3791) (UniProt P35968). The experiment in a line: NVS_ENZ_hVEGFR2: NovaScreen (NVS) Enzymatic Assay for human Vascular Endothelial Growth Factor Receptor 2 (VEGFR2) (AID 2283230). The method in brief: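 Cell-free recombinant VEGFR2 kinase, fluorescent substrate with electrophoretic mobility-shift separation; read 1 h after dosing. Screened at 25 uM in duplicate, hits to concentration-response up to 50 uM; loss-of-signal versus DMSO.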
Turning to `c1ccc2ccccc2c1`, the molecule was called inactive.

`OCCO`: the molecule was called inactive.

Turning to `O=C(Nc1ccc(Cl)cc1)Nc1ccc(Cl)c(Cl)c1`, the molecule was classed as inactive.

As for `COc1cc(C(=O)NC2CCN(C)CC2)ccc1Nc1ncc2c(n1)N(C1CCCC1)CC(F)(F)C(=O)N2C`, the call was inactive.
